Screening data deposited in PubChem BioAssay by several laboratories.
A selection: hits, their analogues and other compounds. The true share with any hit is near 3.7%.
GPR7 antagonist = blocks human GPR7 receptor signaling | inhibition, % at 4.4 µM | P48145 | actives 1.1% (n = 290,000) | GPR7-expressing cells, fluorescence antagonist assay; in the data active = inhibition above about 16%, passing the limit was not always enough;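 note: cells stimulated with the agonist NPW; 0% = agonist with vehicle and 100% = vehicle without agonist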
TMEM16A inh = mouse TMEM16A channel inhibition, primary screen; HEK293 TMEM16A/YFP iodide influx fluorescence, ionomycin; actives 1.2% (n = 310,000); normalized B-score (activity score, 25-100; higher = stronger inhibition) at 10 µM; AID 588511; Q8BHY3;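 active = ratio plate-corrected score three or more library SD toward inhibition, starting fluorescence score within five deviations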;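 note: score derived from kinetic fluorescence span divided by baseline fluorescence per well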
ANO1 activ = mouse TMEM16A channel activation, primary screen; B-score at 10 µM; HEK293 TMEM16A/YFP-H148Q/I152L, iodide quench fluorescence; active compounds read low; actives 0.3% (n = 340,000);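 active = fluorescence-ratio B-score plate-corrected deviation score at least 3 library SD below zero, with starting fluorescence score within 5 deviations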;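 note: channel opened by trigger with iodide after compound preincubation; score built on the fluorescence ratio of max minus min over baseline; more negative score means more quench and so TMEM16A activation or potentiation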
Kir21 inh = blocks the mouse Kir2.1 inward-rectifier potassium channel. HEK293-Kir2.1, FluxOR thallium flux fluorescence; active compounds read low. actives 0.85% (n = 310,000). P35561. B-score at 10 µM. AID 1672;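 active = fluorescence ratio B-score at or below minus 3 SD of library scores, with starting-brightness B-score within 2 SD, cut at about -4.2 in these data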;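 note: channel flux triggered by added potassium and thallium sulfate stimulus; B-score of peak minus minimum fluorescence over baseline after thallium stimulus; more negative B-score means stronger Kir2.1 block with less thallium influx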
Target sequence (P35561 whole entry, looked up): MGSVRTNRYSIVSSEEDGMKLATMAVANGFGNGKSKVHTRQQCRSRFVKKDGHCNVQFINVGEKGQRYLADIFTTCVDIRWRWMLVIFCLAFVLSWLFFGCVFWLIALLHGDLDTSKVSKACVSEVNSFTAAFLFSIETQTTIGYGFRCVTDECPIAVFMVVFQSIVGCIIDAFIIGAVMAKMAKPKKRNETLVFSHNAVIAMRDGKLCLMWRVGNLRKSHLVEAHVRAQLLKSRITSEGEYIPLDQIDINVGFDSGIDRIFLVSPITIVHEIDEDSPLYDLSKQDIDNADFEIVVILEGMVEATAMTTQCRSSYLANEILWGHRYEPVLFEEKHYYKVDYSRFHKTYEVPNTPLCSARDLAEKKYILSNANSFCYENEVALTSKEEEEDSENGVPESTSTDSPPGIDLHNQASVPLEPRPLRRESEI
CHT block = inhibits the human high affinity choline transporter; actives 0.86% (n = 310,000); CHT-expressing cells, membrane potential dye, choline response; active compounds read low; B-score at 10 µM; AID 488975; Q9GZV3;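 active = B-score over 3 SD under the library average, and starting fluorescence ratio not unusually high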;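 note: choline stimulus applied at its EC90 after an EC20 pre-addition; B-score computed on integrated fluorescence ratio after choline addition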
CHT PAM = allosteric activators of human choline transporter CHT; CHT-expressing cells, membrane potential dye, choline EC20; active compounds read high; LV-AA mutant CHT in HEK293 cells; B-score at 10 µM; actives 0.49% (n = 310,000); AID 488977;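 active = initial fluorescence not abnormally high and integrated response B-score, plate-corrected, over 3 SD above library mean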
CHT activ conf = confirmation of human choline transporter (CHT) activators. activation, % at 10 µM. AID 504833. CHT-expressing cells, membrane potential dye fluorescence (FDSS); % of choline EC20–EC90 response window; HEK293 expressing CHT LV-AA mutant; choline added at its EC20. shares compounds with CHT PAM. actives 91% (n = 2,500);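 active = primary screen active, with duplicate mean activation above negative control mean plus 3 SD, cut at about 11% in these data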
HEK293 MP dye = counter-screen for CHT activators: effect in parental HEK293 cells; shares compounds with CHT PAM; membrane potential dye fluorescence (FDSS); measured after EC20 choline addition; ratio readout change at 10 µM, hits read low; actives 62% (n = 2,500); AID 623908;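 active = duplicate-averaged ratio beyond 3 SD from buffer wells, up or down, though filed actives are nearly all decreases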
* marks the source's active call; other numbers are inactive results; i = inactive; x = not tested or not shown.

SMILES	GPR7 antagonist	TMEM16A inh	ANO1 activ	Kir21 inh	CHT block	CHT PAM	CHT activ conf	HEK293 MP dye
Clc1ccc(CN2C3=NCCN3c3ccccc32)cc1Cl	14.9	i	i	-3.15	i	i	23.2*	i
NNC(=O)c1ccc(COCC(F)(F)F)cc1	-10.8	i	i	2.31	i	i	-5.6	i
O=C(NCCOc1nc(N2CCCCC2)nc(N2CCCCC2)n1)Nc1ccccc1	-19.3	i	i	2.17	i	i	x	x
Nc1c(-c2cccc([N+](=O)[O-])c2)nc2ccccn12	-3.4	i	i	-0.02	i	i	52.9*	-50.5*
c1ccc(C[n+]2csc3ccccc32)cc1	12.1	i	i	-1.75	i	i	x	x
COc1ccc(CCN=C(N)Nc2nc(C)cc(C)n2)cc1	1.6	i	i	-2.31	i	6.52*	50.3*	-40.7*
C[C@H](NC(=O)N1CCn2c1nc1ccccc12)C(=O)NCc1ccccc1	0.2	i	i	-0.73	i	i	x	x
Cn1c(=O)c(=O)n(C)c2cc(N3CCCC3)c(NS(=O)(=O)c3ccc(F)cc3)cc21	-9.2	i	i	-0.86	i	i	x	x
CCN1/C(=C/C=C/C=C/c2sc3ccccc3[n+]2CC)Sc2ccccc21	-10.7	i	x	-3.91	i	i	x	x
Cc1nc2ccc(Cc3ccc4nc(C)[nH]c4c3)cc2[nH]1	-2.5	i	i	2.31	i	7.52*	59.4*	-53.9*
c1ccc(Oc2c3ccccc3nc3ccccc23)cc1	-20.0	i	x	-0.14	i	i	x	x
COc1ccc(OC2C(=O)N(Cc3ccc(F)cc3)C2c2cc(OC)c(OC)c(OC)c2)cc1 (stereo unspecified)	-12.2	i	i	0.42	i	i	x	x
COc1ccc2c(c1)N1CCN=C1N2C	-16.4	i	i	-0.5	i	8.9*	64.8*	-65.2*
Cc1cc(C)cc(OCC(=O)NNC(=O)CN2C(=O)c3ccccc3C2=O)c1	-3.3	i	i	x	i	i	x	x
Cc1ccn2c(Nc3ccccc3)c(-c3ccccn3)nc2c1	-11.7	i	i	0.9	i	i	x	x
CCCCCCCCCCCC(=O)N1CC(=O)NC(=O)C1	-9.9	i	i	0.89	i	i	x	x
CCCc1n(CC)c2ccccc2[n+]1CC(O)COC1CCCCC1 (stereo unspecified)	0.4	i	i	-1.45	i	7.03*	40.1*	i
Cn1c(=O)c(=O)n(C)c2cc(S(=O)(=O)N3CCC(N4CCCCC4)CC3)ccc21	-2.5	i	i	-1.33	i	10.4*	76.7*	-76.6*
Cc1ccnc(SCC(=O)NC2CC2)n1	-14.1	i	i	-0.99	i	i	x	x
COc1ccc(OC)c(S(=O)(=O)NC2CCSc3ccccc32)c1 (stereo unspecified)	-8.4	i	i	-3.36	i	i	x	x
CC(=O)OCCn1c(C)[n+](CCOC(C)=O)c2cc(Cl)c(Cl)cc21	-20.3	i	i	1.31	i	i	x	x
CCCc1c(CC)c(=N)c2ccccc2n1C	7.9	i	i	0.76	i	7.54*	63.7*	-58.1*
CC1c2cc3c(cc2CCN1C(=O)c1cccc(F)c1)OCCCO3 (stereo unspecified)	7.5	i	i	-0.77	i	i	x	x
O=[N+]([O-])c1cccc(-c2ncc3ccccn23)c1	0.9	i	i	-0.41	i	i	x	x
COc1ccc(S(=O)(=O)N2CCCCC2)cc1NS(=O)(=O)c1ccccc1	x	x	i	x	x	x	x	x
SMILES	GPR7 antagonist	TMEM16A inh	ANO1 activ	Kir21 inh	CHT block	CHT PAM	CHT activ conf	HEK293 MP dye
O=C(c1cccs1)N1CCC(c2nc3c(nnn3Cc3c(Cl)cccc3Cl)c(=O)[nH]2)CC1	-9.1	i	i	0.2	i	i	x	x
COc1ccc(Nc2c(-c3ccco3)nc3cccc(C)n23)cc1	2.4	i	i	-0.1	i	i	x	x
CCC(=O)N1CCN(c2ccnc3cc(Cl)ccc23)CC1	-3.8	i	i	1.39	i	7.56*	67.9*	-62.7*
Cc1cc(NS(=O)(=O)c2ccc(NC(=O)c3cnc4scc(C)n4c3=O)cc2)nc(C)n1	-10.3	i	i	3.26	i	6.24*	32.7*	-27.2*
C(=N\Nc1nn2cnnc2c2ccccc12)/c1ccco1	-1.4	i	i	2.14	i	i	35.4*	-28.1*
C=CCn1c[n+](CC(=O)c2ccc(Br)s2)c2ccccc21	-3.3	i	i	1.96	i	i	45.2*	-27.2*
N=C(N)SCCc1cccc(CCSC(=N)N)c1	x	i	i	0.13	i	9.04*	42.6*	-45.5*
O=C(CN1CCN(S(=O)(=O)c2ccccc2)CC1)NC(=O)NCc1ccco1	-15.9	i	i	-1.64	i	i	x	x
COc1cc(C(=O)OCCCN2CCCN(CCCOC(=O)c3cc(OC)c(OC)c(OC)c3)CC2)cc(OC)c1OC	x	i	i	-0.37	i	9.12*	44.5*	-31*
CCCCN(C)CCNC(=O)c1nn(-c2ccc(OC)cc2)c(=O)c2c1c1ccccc1n2C	-5.8	i	i	-0.97	i	i	28.7*	-31.4*
COc1ccc(/C=N/N(C)C2=NCCN2)c(OC)c1OC	-9.1	i	i	0.28	i	6.97*	48.4*	-29.6*
CCC(C)(C)n1nnnc1C(c1cccc(C#N)c1)N1CCN(c2cccc(C)c2C)CC1 (stereo unspecified)	0.4	i	i	0.02	i	i	25.6*	i
CN(Cc1ccccc1)c1nc2c(c(=O)n(C)c(=O)n2C)n1CCCc1ccccc1	0.1	i	i	-1.11	i	8.67*	25.4*	i
O=C1C=C(c2cnc3ccccc3c2)C[C@@H](c2ccc3c(c2)OCO3)C1	x	x	i	x	x	x	x	x
CC1CCCN(CCCOc2ccccc2-c2ccccc2)C1 (stereo unspecified)	0.4	x	i	0.31	x	x	x	x
Cc1c(NC(=O)c2cccc(NS(C)(=O)=O)c2)c(=O)n(-c2ccccc2)n1C	-11.2	i	i	3.91	i	i	x	x
OCCN1C2=NCCCN2c2ccccc21	-10.1	i	i	1.31	i	i	x	x
Cc1cccc2c(=O)cc(C)n(CC(=O)N3CCOCC3)c12	8.4	i	i	0.25	i	10.5*	47.1*	i
